{"source": "the OligoGym collection", "data": [{"target": "JDP2", "assay": "pooled miR-30 sensor sort-seq; sequence = guide strand", "conditions": "shRNA", "values": [{"sequence": "TAGCTCACTTTTCACGGGCTGG", "sensor-assay potency score (higher = more potent)": -0.699}, {"sequence": "TTTGGTTGCAACTCATGGCTTT", "sensor-assay potency score (higher = more potent)": 0.0923}, {"sequence": "ATAACAAACAAACCATAGCATA", "sensor-assay potency score (higher = more potent)": -1.75}, {"sequence": "TTAGGAGTTACACACAACGGCC", "sensor-assay potency score (higher = more potent)": -1.56}, {"sequence": "TATACTGTATCACATCGAGTGA", "sensor-assay potency score (higher = more potent)": -0.648}, {"sequence": "TAAACATTCGGTGAGTATGTGC", "sensor-assay potency score (higher = more potent)": -0.401}, {"sequence": "TATCTGTTCATAACAAACAAAC", "sensor-assay potency score (higher = more potent)": -1.71}, {"sequence": "TACTGTATCACATCGAGTGATT", "sensor-assay potency score (higher = more potent)": -0.618}, {"sequence": "TCTTCTTGTTCCGGCATCGGGC", "sensor-assay potency score (higher = more potent)": -0.866}, {"sequence": "TTTCATTCTGAGTTCCATCCTC", "sensor-assay potency score (higher = more potent)": 0.428}, {"sequence": "TTTATACTGTATCACATCGAGT", "sensor-assay potency score (higher = more potent)": -0.987}, {"sequence": "TTTCCTTCGCTCCTCTTCCTCA", "sensor-assay potency score (higher = more potent)": -0.612}]}, {"target": "JMJD1C", "assay": "pooled miR-30 sensor sort-seq; sequence = guide strand", "conditions": "shRNA", "values": [{"sequence": "TTTATCTCTAGAACTCTTCCTT", "sensor-assay potency score (higher = more potent)": 0.72}, {"sequence": "TATCTCTAGAACTCTTCCTTTC", "sensor-assay potency score (higher = more potent)": -0.557}, {"sequence": "TTAACTTGTTATCTGTGCCTAC", "sensor-assay potency score (higher = more potent)": 0.548}, {"sequence": "TATCTTGTCAACATCTTTCCCA", "sensor-assay potency score (higher = more potent)": 0.56}, {"sequence": "TTCAATTTTAAAACAACTGTTT", "sensor-assay potency score (higher = more potent)": -0.691}, {"sequence": "ATTGACAGAACTTATCACCTAT", "sensor-assay potency score (higher = more potent)": 0.441}, {"sequence": "ATCTATTCTAACTACTCCGTTT", "sensor-assay potency score (higher = more potent)": -1.09}, {"sequence": "TAGTCTTGAAGTCTTCTCCTGA", "sensor-assay potency score (higher = more potent)": 0.704}, {"sequence": "TTTACATTTATCTTGGAGGTTT", "sensor-assay potency score (higher = more potent)": -0.435}]}]}
